ST2 inh: inhibitors of human ST2 (IL1RL1) binding to IL-33 | Q01638 | AlphaLISA ST2-Fc/biotin-IL-33 interaction, 1 h | inhibition, % for hits at 17 µM | hit rate 2.3% among 78,000 | AID 1259354; in the data active = inhibition above about 30%
Target sequence (Q01638 whole entry, looked up): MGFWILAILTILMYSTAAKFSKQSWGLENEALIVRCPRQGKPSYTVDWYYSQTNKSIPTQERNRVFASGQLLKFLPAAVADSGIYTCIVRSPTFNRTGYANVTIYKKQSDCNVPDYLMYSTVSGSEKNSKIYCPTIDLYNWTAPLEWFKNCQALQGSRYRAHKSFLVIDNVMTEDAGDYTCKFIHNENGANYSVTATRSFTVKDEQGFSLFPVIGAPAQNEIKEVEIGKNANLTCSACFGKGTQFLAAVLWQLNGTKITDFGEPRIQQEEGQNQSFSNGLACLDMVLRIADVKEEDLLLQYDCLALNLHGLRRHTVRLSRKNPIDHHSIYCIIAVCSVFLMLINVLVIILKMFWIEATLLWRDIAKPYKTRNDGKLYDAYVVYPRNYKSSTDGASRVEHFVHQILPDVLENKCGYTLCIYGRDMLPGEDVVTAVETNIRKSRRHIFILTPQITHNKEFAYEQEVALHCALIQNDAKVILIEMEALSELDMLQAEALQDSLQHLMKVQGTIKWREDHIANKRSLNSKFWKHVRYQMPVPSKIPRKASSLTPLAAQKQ
Active calls of the source: *; i = inactive. The entries come from a sample that favours hits as a whole.

SMILES	ST2 inh
COc1ccc(N=Cc2cc(Cl)cc([N+](=O)[O-])c2O)cc1Cl	i
Cc1ccc(/C=C(\C#N)c2nc3ccc(C)cc3[nH]2)cc1	32%*
O=C1c2ccccc2-c2ncnc3c(S(=O)(=O)O)cc(O)c1c23	i
N#C/C(=C\Nc1ccc(F)cc1)c1nc(-c2cc3cc(Br)ccc3oc2=O)cs1	i
CCN(CC)c1ccc(CNc2ccc3c(c2)ncn3C(C)(C)C)cc1	40%*
Cn1c(C(=O)Nc2cccc(Cl)c2)cc2c(=O)n3ccccc3nc21	i
O=[N+]([O-])c1cc(C(F)(F)F)ccc1N1CCN(c2ccc([N+](=O)[O-])c3cccnc23)CC1	45%*
COc1ccc(Nc2cc(C)nc(N3CCN(S(=O)(=O)c4ccc(OC)cc4)CC3)n2)cc1	i
COc1ccc2oc(=Nc3ccc(C(C)=O)cc3)c(C(N)=O)cc2c1	40%*
CCOC(=O)c1ccc2c(c1)N(Cc1ccccc1C)C(=O)CS2	i
COc1ccc(CNc2ncnc(NCc3ccc(OC)cc3)c2[N+](=O)[O-])cc1	i
Cc1cc(C)c(CSc2nnc(C)s2)c(C)c1	i
CCCOc1ccc2oc(=O)c3c(c2c1)CCCN3C(=O)CN1CCN(C(=O)c2ccco2)CC1	i
CC(C)C(NS(=O)(=O)c1ccc2c(c1)oc(=O)n2C)C(=O)NC1CCCC1 (configuration not stated)	i
Cc1nc2c(ccc3nc(NC(=O)c4ccc(C)c(C)c4)sc32)s1	41%*
COc1ccc(Cl)cc1NS(=O)(=O)c1ccc(CC(C)C)cc1	i
CCc1ccc(N2C(=O)Nc3ccc(Br)cc3C2(O)C(=O)NC(C)C)cc1 (configuration not stated)	i
COc1ccc(-c2cc(C(=O)Nc3sc4c(c3C#N)CCCC4)no2)cc1OC	i
CCSC[C@H](N)C(=O)NCc1cnn2ccccc12	i
O=C(CCC1CCCN(Cc2ccccc2OC(F)F)C1)N1CCOCC1 (configuration not stated)	i
CCCCCNC(=O)C1CCC(Cn2c(=O)c3sccc3n(CC(N)=O)c2=O)CC1 (configuration not stated)	i
CC1(C2CCC(=O)O2)CC(=O)c2c(O)cc(CO)cc2O1 (configuration not stated)	30%*
COc1ccc(C(=O)c2nc3ccccc3n2C)cc1	i
Cc1ccc2c(c1)N(CC(=O)N1CCC3(CC1)OCCO3)C(=O)CO2	i
CS(=O)(=O)Nc1cc(-c2noc([C@@H]3CCCN3Cc3ccc(S(C)(=O)=O)cc3)n2)ccn1	i
SMILES	ST2 inh
C=CCc1ccc(OCCOc2ccc(C=O)cc2OC)c(OC)c1	i
CCCCN(C)c1nc(-c2ccc([N+](=O)[O-])cc2)nc2ccccc12	39%*
CC(=O)NCCn1ccnc1-c1ncc[nH]1	i
O=C(NC1CCCCCC1)C1c2ccccc2C(=O)N2CCc3ccccc3C12 (configuration not stated)	i
C=CCSc1nnc2c(n1)OC(c1cc(OC)c(O)c(OC)c1)Nc1ccccc1-2 (configuration not stated)	i
O=[N+]([O-])c1cccc2ccc(N3CCCCC3)nc12	30%*
COc1cccc(CC(=O)NCc2cnn3ccccc23)c1	33%*
CN(C)c1ccc(C(=O)N[C@H]2C[C@@H](c3nc(-c4cccnc4)no3)N(C)C2)cc1	58%*
CCc1ccc2nc(N3CCCN(C(=O)COC)CC3)cc(C)c2c1	i
COc1cc(/C=C2\C(=O)N(c3ccc(Cl)c(C(=O)O)c3)N=C2C)cc(Br)c1O	75%*
COc1cccc(C2C3=C(CC(C)(C)CC3=O)Nc3nc(SCc4ccccc4)nn32)c1 (configuration not stated)	i
O=c1cc(CO)oc(C(Nc2ccccn2)c2ccc3c(c2)OCO3)c1O (configuration not stated)	i
CC(=O)c1cccc(N2CN=c3s/c(=C\c4cccnc4)c(=O)n3C2)c1	i
O=S(=O)(c1cccc2ccccc12)N1CCC2(CCCNC2)C1 (configuration not stated)	i
COCCCNC(=O)CN1C(=O)/C(=C\c2ccc(Cl)cc2)Sc2ccccc21	i
COC(=O)C1=C(NC(=O)c2ccc(Cc3ccccc3)cc2)CCS1	31%*
CCCN=C(NS(=O)(=O)c1ccc(C)cc1)c1ccc(F)cc1	i
CC1=C(C(=O)N2CCc3c(c(C(=O)NCc4nccs4)nn3Cc3ccccc3)C2)OCCO1	i
O=C1NC(=O)N(c2cccc(F)c2)C(=O)/C1=C/c1cccn1-c1ccccc1	i
COc1cccc(CNC(=O)CSc2nc(-c3ccco3)nc3cc(=O)[nH]n23)c1	i
Cc1ccc(CCC(=O)N2CCC(Cn3cc(CO)nn3)CC2)cc1C	i
CCCc1[nH]nc2c1C(c1ccc(OC(C)C)c(OC)c1)C(C#N)=C(N)O2 (configuration not stated)	i
Cc1ccc(Cn2c(CCNC(=O)Nc3ccccc3Cl)nc3cccnc32)cc1	36%*
Cc1nonc1OCC(C)(COc1nonc1C)Nc1ccc([N+](=O)[O-])cc1[N+](=O)[O-]	40%*
CCOc1cc(C2Nc3ccccc3-c3nnc(SC)nc3O2)ccc1OC (configuration not stated)	i
SMILES	ST2 inh
CCCCNC(=O)Nc1c(Cl)nc(C)c(Cl)c1C	i
CCCNC(=O)C1CCC(Cn2c(=O)c3sccc3n(CC(=O)Nc3ccccc3)c2=O)CC1 (configuration not stated)	i
Cc1ccc(O)c(NC(=O)c2noc3c2CCC3)c1	i
Cc1nc2cc(-c3ccccc3)nn2c(C)c1CCC(=O)NC1CCCC1	i
CCOc1ccccc1NS(=O)(=O)c1cc([N+](=O)[O-])ccc1C	i
CN1C[C@@H](NC(=O)CC(C)(C)CC(=O)O)C[C@H]1c1nc(-c2ccccn2)no1	i
C=C(C)[C@@H]1CC=C(CN2CCN(CCO)CC2)CC1	i
CC1=C(C(=O)Nc2ccc(C)cn2)C(c2ccc(Cl)cc2Cl)C2=C(CC(C)(C)CC2=O)N1 (configuration not stated)	i
CNC(=O)c1ccc(/C=C2\Sc3ccccc3N(Cc3ccc(F)cc3)C2=O)cc1	i
CCOc1ccccc1CN(CC)C(=O)c1ccc(S(C)(=O)=O)cc1	i
C=C(C)CN(CC)Cc1ccc(-c2ccccc2[N+](=O)[O-])o1	33%*
COC(=O)c1ccccc1Sc1c(-c2ccccc2)nc2sccn12	i
COc1ccc(NS(=O)(=O)c2ccc3c(c2)c(=O)n(C)c(=O)n3C)cc1	i
CCc1ccc(S(=O)(=O)N2CCSC2c2ccc(OC)c(OC)c2)cc1 (configuration not stated)	i
COc1cc([N+](=O)[O-])ccc1NC(=O)C(C)(C)Oc1ccc(Cl)cc1	30%*
COC(=O)c1sccc1S(=O)(=O)Nc1ccc(F)cc1F	i
Cc1cc(N2CCOCC2)nc(N2CCN(S(=O)(=O)c3ccccc3Cl)CC2)n1	i
Cc1cccc(-c2nc(S(=O)(=O)c3ccccc3)c(N3CCOCC3)o2)c1	i
CCCCS(=O)(=O)N1CCCn2nc(C(=O)N3CCOCC3)cc2C1	i
Cc1cccn2c(=O)c(C=Nc3ccccc3)c(NCc3ccco3)nc12	i
CCCn1cnc2cc(NCc3cccs3)ccc21	i
Cc1cc(C)n(-c2nc(-c3ccccc3)cc(-c3ccccc3O)n2)n1	i
Cc1cccc(S(=O)(=O)N2CCSC2c2ccc(Br)cc2)c1 (configuration not stated)	i
c1ccc(Sc2c(-c3ccccc3)nc3ncccn23)cc1	i
CC1CC(=O)N(CC(=O)NC2CCCC2)c2ccccc2S1 (configuration not stated)	i
